The source of these data is PubChem BioAssay.

Structures are written as SMILES. Values joined by “and” are separate entries in the source; they are usually repeats but may differ in a detail not shown here. Identical values can stand only once. Results filed as inconclusive are left out. Active and inactive are the calls of the source.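 The calls were made as follows, unless noted: active = normalized viability below 100% at a tested concentration; inactive = the rest.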

Assay [1] is described as follows: viability loss in pontine glioma line – cell-based, SU-DIPG-IV, MIPE4.0, CellTiter-Glo, qHTS, dose response (AID 1347063; cut-off not given, nearly all actives have AC50 up to about 30 µM;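 also: compound exposure lasted 48 hours before the viability readout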). The note with it: CellTiter-Glo ATP luminescence. In general terms: ATP-based viability assays read luminescence as a measure of living cells.
The nature of assay [2]: viability loss in pontine glioma line – cell-based, SU-DIPG-XIII, MIPE5.0, CellTiter-Glo, qHTS, dose response (AID 1347064; cut-off not given, nearly all actives have AC50 up to about 23 µM;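 as to AC50: cells exposed to compound for 48 hours before the viability read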). The note with it: CellTiter-Glo ATP luminescence.
Assay [3] is described as follows: viability loss in pontine glioma line – cell-based, SU-DIPG-XXV, MIPE5.0, CellTiter-Glo, qHTS, dose response (AID 1347065; cut-off not given, nearly all actives have AC50 up to about 26 µM;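 also: cells exposed to compound for 48 hours before ATP readout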). Particulars: CellTiter-Glo ATP luminescence.
A short description of assay [4]: growth inhibition of DIPG cells – cell-based, MIPE4.0 library, CellTiter-Glo luminescence, qHTS (AID 1347066; cut-off not given, nearly all actives have AC50 up to about 30 µM;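 also: cells exposed to compound for 48 hours before readout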). The note with it: SU-DIPG-VI viability, CellTiter-Glo ATP luminescence.
A short description of assay [5]: growth inhibition of DIPG cells – cell-based, MIPE5.0 library, qHTS (AID 1347068; cut-off not given, nearly all actives have IC50 up to about 30 µM). The note with it: SU-DIPG-XXV viability.
Assay [6] can be described thus: P. berghei load reduction in hepatocytes – cell-based, HepG2, luciferase luminescence, HepG2 viability, primary screen (AID 624349; in the data active = parasite load remaining mostly below about 12%, no sharp cut-off; inactive = mostly above about 10%;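 also: 100% = mean of DMSO negative control wells on the same plate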). The note with it: P. berghei liver stage in HepG2, luciferase luminescence, concentration not given here; parasite load remaining: stronger effect = lower value; viability: measured here: HepG2 viability without parasites.
Assay [7] relates to Hepatitis C virus NS3 helicase. In words: blockers of NS3h binding to ssDNA – biochemical, fluorescence polarization, LOPAC1280 library, primary screen (AID 687035; in the data active = inhibition above about 37%). The note with it: Purified HCV NS3 helicase, Cy5-dT15 ssDNA binding fluorescence polarization; stronger effect = higher value; concentration not given here. For orientation: Polarisation of emitted light reports the rotation of a fluorescent probe.

Assay [8] is described as follows: compounds altering Cy5-DNA-NS3h complex signal – biochemical, LOPAC1280, artefact control for HCV NS3 helicase inhibitor project (AID 687037; call rule not given here). Particulars: Cy5-DNA-NS3h complex fluorescence interference counterscreen.
A short description of assay [9]: viability loss in pontine glioma line – cell-based, JHH-DIPG-1, MIPE4.0, CellTiter-Glo, qHTS, dose response (AID 1347062; cut-off not given, nearly all actives have AC50 up to about 27 µM). The note with it: JHH-DIPG-1 viability, CellTiter-Glo ATP luminescence.
A short description of assay [10]: JHH-DIPG-1 glioma cell viability, MIPE5.0 library, CellTiter-Glo luminescence, qHTS (AID 1347067; cut-off not given, nearly all actives have AC50 up to about 26 µM;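 also: cells exposed to compound for 48 hours before readout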). Particulars: JHH-DIPG-1 glioma viability, CellTiter-Glo ATP luminescence.
The nature of assay [11]: viability loss with induced miR-34 in A549 – imaging, A549 dox-inducible miR-34, nuclei and caspase counts, primary screen (AID 1347080;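 active = compounds whose cell count with miR-34 switched on is under 0.7 times the count with it off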). The note with it: A549 miR-34 inducible, Hoechst nuclei count, 48 h.
Assay [12] can be described thus: blockers of cellular phospholipid synthesis – cell-based, LOPAC library, screen 4, primary screen (AID 1347384; call rule not given here). Particulars: animal cells, phospholipid biosynthesis inhibition screen; at 10 µM.
Assay [13] is described as follows: galactose survival enhancers in mitochondrial complex I cybrids – cell-based, galactose medium, ATP luminescence, primary screen (AID 1645843;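 active = z-score of at least 1.8 in each of two replicates, scored against plate mean and spread of sample wells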;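 also: positive z means more ATP and so rescue of galactose-driven cybrid death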). Particulars: complex I mutant cybrid cells, 72 h, stronger effect = higher value.
Assay [14] is described as follows: MELAS cybrid and Rieske KO viability enhancers – cell-based, MELAS cybrids, Rieske KO mouse fibroblasts, CellTiter-Glo, primary screen (AID 1508586;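 active = mean z-score across replicates of 1.96 or higher in either the MELAS or the Rieske mutant cell line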;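 also: z relative to plate mean and SD of compound and empty wells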). The note with it: low glucose.
Assay [15] in a line: drug combination growth inhibition, ovarian cancer – cell-based, oncology-focused library, rucaparib conditional, profiling panel (AID 1508598). The note with it: patient-derived ovarian cancer cells, CellTiter-Glo viability, 144 h, stronger effect = lower value.
Where [16] appears, read: stronger effect = lower value, cell number ratio, induced over uninduced.
Where [17] appears, read: measured here: relative caspase fold change +Dox/-Dox.
[18] abbreviates: measured here: total cells with miR-34 induction, stronger effect = lower value.
The mark [19] stands for this setting: measured here: total cells without miR-34 induction.

Take `N#Cc1ccc(Oc2ccc3c(c2)COB3O)cc1`: the result in [1], in assay [2], in [3], in [4] and in assay [5] was inactive.

As usually defined, the viability is a read-out of living cells in per cent, often relative to untreated cells. One may read the inhibition as the change of the read-out against control, counted positive when it falls. `O=C1NC(=O)/C(=C/c2ccc(-c3ccc(F)cc3O)o2)S1`: the parasite load remaining in [6] is 10.7% (active). Moreover, the viability in [6] was 62.9%. Also, the inhibition in assay [7] is 0% (inactive). The fluorescence ratio (interference) in assay [8] was 1 (inactive). Further, the result in assay [9], in assay [10] and in assay [12] was inactive. Also, the fold change in [11] (setting [16]) was 1.04 (inactive) and 0.983 (inactive); in [11] (setting [17]), 2.12 and 0.302. For the same compound, the cell count in assay [11] (setting [18]) is 6690 and 5950; in [11] (setting [19]), 6460 and 6050. For the same compound, the z-score in [13] is 1.31 (inactive).

The AC50 is the concentration giving half of the maximal activity seen. `Cc1cc(C(=O)Nc2cc(Oc3ccc4nc(NC(=O)C5CC5)cn4n3)ccc2C)n(C)n1`: the AC50 is 10.5 µM (active) in assay [2] and 5.9 µM (active) in assay [3].

As for `CC(C)(C)Cn1c(N)nc2ccc(-c3[nH]c(C(C)(C)C)nc3-c3ccc(F)cc3)nc21`, the AC50 in [1] is 26.4 µM (active); in assay [3], 26.3 µM (active); in assay [4] it was 20.9 µM (active); in [10] it was 20.9 µM (active). Also, the fold change is 0.962 (inactive) in assay [11] (setting [16]) and 0.864 in assay [11] (setting [17]). The cell count in [11] (setting [18]) came to 5480; in assay [11] (setting [19]), 5700. Further, the z-score is -0.234 (inactive) in assay [14] (MELAS cybrid survival, CellTiter-Glo 48 h, stronger effect = higher value) and 0.553 in [14] (Rieske KO mouse fibroblast survival, CellTiter-Glo 72 h). Besides, the viability in assay [15] (at 0.000305 µM, OCI-C5x cells, with rucaparib 10 µM, 100% = cells with rucaparib alone) was 114% (inactive); in assay [15] (at 0.000305 µM, OCI-C5x cells, without rucaparib) it was 115% (inactive); in assay [15] (at 0.000305 µM, OCI-P5x cells, with rucaparib 20 µM, 100% = cells with rucaparib alone), 99.8% (active); in [15] (at 0.000305 µM, OCI-P5x cells, without rucaparib) it was 104% (inactive); in assay [15] (at 0.00122 µM, OCI-C5x cells, with rucaparib 10 µM, 100% = cells with rucaparib alone), 112% (inactive); in assay [15] (at 0.00122 µM, OCI-C5x cells, without rucaparib), 110% (inactive). Moreover, the viability in assay [15] (at 0.00122 µM, OCI-P5x cells, with rucaparib 20 µM, 100% = cells with rucaparib alone) is 101% (inactive); in assay [15] (at 0.00122 µM, OCI-P5x cells, without rucaparib), 107% (inactive); in [15] (at 0.00488 µM, OCI-C5x cells, with rucaparib 10 µM, 100% = cells with rucaparib alone) it was 110% (inactive); in [15] (at 0.00488 µM, OCI-C5x cells, without rucaparib), 121% (inactive); in assay [15] (at 0.00488 µM, OCI-P5x cells, with rucaparib 20 µM, 100% = cells with rucaparib alone), 108% (inactive); in assay [15] (at 0.00488 µM, OCI-P5x cells, without rucaparib), 110% (inactive). The viability is 103% (inactive) in [15] (at 0.0195 µM, OCI-C5x cells, with rucaparib 10 µM, 100% = cells with rucaparib alone); 112% (inactive) in assay [15] (at 0.0195 µM, OCI-C5x cells, without rucaparib); 103% (inactive) in assay [15] (at 0.0195 µM, OCI-P5x cells, with rucaparib 20 µM, 100% = cells with rucaparib alone); 107% (inactive) in [15] (at 0.0195 µM, OCI-P5x cells, without rucaparib); 96.9% (active) in [15] (at 0.0781 µM, OCI-C5x cells, with rucaparib 10 µM, 100% = cells with rucaparib alone); 117% (inactive) in assay [15] (at 0.0781 µM, OCI-C5x cells, without rucaparib). The viability in assay [15] (at 0.0781 µM, OCI-P5x cells, with rucaparib 20 µM, 100% = cells with rucaparib alone) is 101% (inactive); in assay [15] (at 0.0781 µM, OCI-P5x cells, without rucaparib), 109% (inactive); in assay [15] (at 0.313 µM, OCI-C5x cells, with rucaparib 10 µM, 100% = cells with rucaparib alone), 94.5% (active); in assay [15] (at 0.313 µM, OCI-C5x cells, without rucaparib), 121% (inactive); in assay [15] (at 0.313 µM, OCI-P5x cells, with rucaparib 20 µM, 100% = cells with rucaparib alone), 103% (inactive); in assay [15] (at 0.313 µM, OCI-P5x cells, without rucaparib), 105% (inactive). Moreover, the viability in assay [15] (at 1.25 µM, OCI-C5x cells, with rucaparib 10 µM, 100% = cells with rucaparib alone) was 108% (inactive); in [15] (at 1.25 µM, OCI-C5x cells, without rucaparib) it was 140% (inactive); in [15] (at 1.25 µM, OCI-P5x cells, with rucaparib 20 µM, 100% = cells with rucaparib alone), 99.8% (active); in [15] (at 1.25 µM, OCI-P5x cells, without rucaparib) it was 104% (inactive); in [15] (at 5 µM, OCI-C5x cells, with rucaparib 10 µM, 100% = cells with rucaparib alone), 175% (inactive); in assay [15] (at 5 µM, OCI-C5x cells, without rucaparib), 175% (inactive). Further, the viability was 90.5% (active) in [15] (at 5 µM, OCI-P5x cells, with rucaparib 20 µM, 100% = cells with rucaparib alone) and 92.5% (active) in [15] (at 5 µM, OCI-P5x cells, without rucaparib).
